Assay results taken from the supplement of paper PMC13094657.
± gives the standard deviation of the averaged measurements.

Columns and labels:
MDA-MB-231 [1] = test: cell viability relative to vehicle unstimulated control (fraction); higher = more viable cells; settings: pre-treatment time: 18 h then 24 h IFNg/TNF
MDA-MB-231 [2] = test: kynurenine production, fold change vs DMSO IFNg/TNF control; higher = more kynurenine produced (less inhibition); settings: pre-treatment time: 18 h then 24 h IFNg/TNF
Method in brief: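 MDA-MB-231 cells (7 × 10^4/well, 96-well plates, seeded 24 h earlier) were pre-treated 18 h with each natural product in 0.1% DMSO, then stimulated 24 h with IFNγ (1 U/ml) and TNF (6.25 ng/ml) at 37°C. Supernatant kynurenine was read at 492 nm after trichloroacetic acid and p-dimethylaminobenzaldehyde treatment, against 0–100 μM standards. Kynurenine production is the fold change over cytokine-stimulated vehicle wells on the same plate, averaged over duplicate plates in the first screening round.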
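Throughout, for cell viability relative to vehicle unstimulated control: viability of the cells left after supernatant collection, read with Deep Blue dye added for 4 h, as absorbance at 570 nm minus 600 nm.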

| Compound | cell viability (MDA-MB-231 [1]) | kynurenine production (MDA-MB-231 [2]) |
| --- | --- | --- |
| C/C=C(/C)C(=O)O[C@H]1C(C)=C[C@]23C(=O)[C@@H](C=C(CO)[C@@H](O)[C@]12O)[C@H]1[C@@H](C[C@H]3C)C1(C)C [Ingenol Mebutate] (compound dose: 10 uM) | 1.01 ± 0.026 | 0.691 ± 0.18 |
| CC(C)=CCC[C@](C)(O[C@@H]1O[C@H](CO[C@@H]2O[C@H](CO)[C@@H](O)[C@H](O)[C@H]2O)[C@@H](O)[C@H](O)[C@H]1O)[C@H]1CC[C@]2(C)[C@@H]1[C@H](O)C[C@@H]1[C@@]3(C)CC[C@H](O[C@@H]4O[C@H](CO)[C@@H](O)[C@H](O)[C@H]4O[C@@H]4O[C@H](CO)[C@@H](O)[C@H](O)[C@H]4O[C@@H]4OC[C@@H](O)[C@H](O)[C@H]4O)C(C)(C)[C@@H]3CC[C@]12C [Notoginsenoside Fa] (compound dose: 10 uM) | 1.21 ± 0.15 | 1.06 ± 0.13 |
| COc1cc2c(cc1O)C(Cc1ccc(O)cc1)[N+](C)(C)CC2 (configuration not stated) [Magnocurarine] (compound dose: 10 uM) | 1.02 ± 0.014 | 0.937 ± 0.083 |
| C/C=C1/[C@H](O[C@@H]2O[C@H](CO)[C@@H](O)[C@H](O)[C@H]2O)OC=C(C(=O)OC)[C@H]1CC(=O)OCCc1ccc(O)c(O)c1 [Oleuropein] (compound dose: 10 uM) | 0.978 ± 0.075 | 0.733 ± 0.15 |
| CC(=O)OC1CCC2(C)C(CCC3(C)C2CC=C2C4C(C)C(C)CCC4(C(=O)O)CCC23C)C1(C)C (configuration not stated) [Ursolic acid acetate] (compound dose: 10 uM) | 1.11 ± 0.14 | 0.771 ± 0.053 |
| CC1(C)C[C@@H](O)[C@]2(C)CC[C@]3(C)C(=CC[C@@H]4[C@@]5(C)CC[C@H](O)[C@](C)(CO)[C@@H]5CC[C@]43C)[C@@H]2C1 [Soyasapogenol B] (compound dose: 10 uM) | 1.02 ± 0.018 | 0.744 ± 0.025 |
